We go through 40 compounds from PubChem BioAssay (NCATS).

Records with an inconclusive call do not appear. Where a call stands in place of a potency, no number is given. Calls of active or inactive are those of the source. Calls come from the whole dose curve; as a rule, active = well fitted inhibition curve with a large enough effect; inconclusive = small, poorly fitted or top-dose-only effect; inactive = no such curve, though single readings can be large or run the other way.
Potency is the fitted concentration of half-maximal effect.

The assay can be described thus: P-glycoprotein substrates identified in KB-3-1 adenocarcinoma cell line, qHTS therapeutic library screen (AID 1346986). Note: nearly all actives have a fitted effect of over 60% in size.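 Note: potency is for cytotoxicity meaning loss of cell viability.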 The note with it: KB-3-1 parental cells viability, CellTiter-Glo, 72 h; series mostly up to 44.5 µM; activity change, negative = cytotoxicity: at the top concentration. On the procedure:
The ATP-binding cassette transporters P-glycoprotein (P-gp) is known to limit brain penetration of many chemotherapy drugs. […] We used the CellTiter-Glo viability assay to test library compounds against the parental KB-3-1 human cervical adenocarcinoma cell line and the colchicine-selected sub-line KB-8-5-11 that over-expresses P-gp. KB-8-5-11 cells were also tested in the presence of a P-gp inhibitor (tariquidar) to assess reversability of transporter-mediated resistance. Of the tested compounds, a total of 90 P-gp substrates were identified including 55 newly identified P-gp substrates. Substrates were confirmed using an orthogonal killing assay against HEK-293 cells transfected with P-gp. As exemplars, we confirmed that AT7159 (cyclin-dependent kinase inhibitor); AT9283, (Janus kinase 2/3 inhibitor); ispinesib (kinesin spindle protein inhibitor); gedatolisib (PKI-587, phosphoinositide 3-kinase/mammalian target of rampamycin inhibitor); GSK-690693 (AKT inhibitor); and KW-2478 (heat shock protein 90 inhibitor) were substrates , and direct ATPase stimulation was assessed. ABCG2 was also found to confer high levels of resistance to AT9283, GSK-690693 and gedatolisib, while ispinesib, AT7519 and KW-2478 were weaker substrates.
The HeLa derivative cell line, KB-3-1, and its colchicine-selected, P-gp-overexpressing subline, KB-8-5-11 were maintained in DMEM with 10% FCS and Pen/Strep with glutamine at 37 degree C in 5% CO2. For KB-8-5-11 cells, colchicine was added to the medium at a concentration of 100 ng/mL. HEK-293 cells transfected with empty vector (pcDNA) or vector containing human ABCB1 (MDR-19) or ABCG2 (R-5) have been described previously (Robey, Lin, Qiu, Chan & Bates, 2011) and were maintained in EMEM supplemented with 10% FCS, Pen/Strep and glutamine with 2 mg/ml G418 to select for the expression of the transporter. Cultures were confirmed to be free of mycoplasma infection using the MycoAlert Mycoplasma Detection Kit (Lonza, Walkersville, MD). For the screen, assay medium was identical to culture medium except for KB-8-5-11 where colchicine was excluded from the medium.
All cell lines were plated into 1536-well plates at 500 cells/well in 5 uL media. Compounds were then pinned in dose-response using a 1536-head pin tool (Kalypsis, San Diego, CA) and plates were incubated at 37 degree C in 5% CO2 for an additional 72 h. CellTiter-Glo reagent (Promega) was dispensed into the wells, incubated for 5 min and luminescence was read on a ViewLux instrument (Perkin-Elmer). Cytotoxic compounds were defined as those that yielded a curve class of -1.1, -1.2, -2.1, -2.2, -2.3, or -2.4, a maximum response of >50% and an AC50 of < 10 uM. Cherry-picked hits from screening analysis were tested with both the KB pair of cell lines, and the pcDNA (empty vector control) and MDR-19 (P-gp overexpressing) pair were tested, in the absence and presence of tariquidar.
Background: Quantitative high-throughput screening tests each substance at several concentrations.
Take `O=C(O)CCC=CCC[C@@H]1[C@H](N2CCCCC2)[C@@H](O)C[C@@H]1OCc1ccc(-c2ccccc2)cc1`: the outcome was inactive.
Same read-out and setting: under `COc1cccc(OC)c1-c1cc(C(=O)NC2(C(=O)O)C3CC4CC(C3)CC2C4)nn1-c1ccnc2cc(Cl)ccc12` (stereo not given) stands “inactive”.
For the compound `CN(C)CCCNC(=O)c1ccc(-c2cc(O)c3ncccc3c2)cc1`, the Potency was 18.4 µM (active).
On the same count and under the same terms, the value for `O=C1NC(=O)C(c2cnc3ccccn23)=C1c1cn2c3c(cccc13)CN(C(=O)N1CCOCC1)CC2` was 5.8 µM (active); that for `Nc1[nH]nc2nnc(-c3c(-c4ccccc4)nn4ccccc34)cc12` was “inactive”.
For the compound `CNc1nc(Nc2ccc(C(=O)N3CCOCC3)cc2OC)ncc1Cl`, the outcome was inactive.
Still for that read-out and setting: the value for `Cn1c(=O)c(-c2c(Cl)cccc2Cl)cc2cnc(Nc3cccc(C(=O)O)c3)nc21` was “inactive”.
The same measure, in the same setting: the value for `COc1cc(Nc2nc3ccccc3nc2NS(=O)(=O)c2ccc(NC(=O)c3ccc(C)c(OC)c3)cc2)cc(OC)c1` was “inactive”.
Consider `CCC(=O)OCC(=O)[C@@]1(OC(=O)CC)[C@@H](C)C[C@@H]2[C@H]3CCC4=CC(=O)C=C[C@]4(C)[C@@]3(F)[C@@H](O)C[C@@]21C`, for which the result was inactive.
Still for that read-out and setting: under `COC(=O)[C@H](c1ccccc1Cl)N1CCc2sccc2C1` stands “inactive”; under `CCC=CC[C@H]1C(=O)CC[C@@H]1CC(=O)OC`, “inactive”; under `Cc1cc(NC(=O)Nc2ccc(N(C)C)cc2)c2cc(F)cc(F)c2n1`, “inactive”.
As to `N=C1SC(=Cc2ccc(-c3ccc4c(c3)C(=O)NC4=O)o2)C(=O)N1c1ccc(Br)cc1`, the outcome was inactive.
As for `NC(=O)c1ccc(N(C(N)=O)c2c(F)cccc2F)nc1-c1ccc(F)cc1F`, the result was inactive.
The same measure, in the same setting: under `Cc1ccc2c(=O)c3cccc(CC(=O)O)c3oc2c1C` stands “inactive”.
In the case of `CSc1cccc(Nc2ncc3cc(-c4c(Cl)cccc4Cl)c(=O)n(C)c3n2)c1`, the Potency was 2.06 µM (active).
As to `CN1C(=O)C[C@H](C(=O)N[C@@H](Cc2cnc[nH]2)C(=O)N2CCC[C@@H]2C(N)=O)NC1=O`, the outcome was inactive.
Take `CN(C)c1nc(Cc2ccc(NC(=O)c3ccc(C(F)(F)F)cc3)cc2)nc(N(C)C)c1CC(=O)O`: the result was inactive.
As for `CNC(=O)c1ccc2c(C(=Nc3cccc(CN(C)C)c3)c3ccccc3)c(O)[nH]c2c1`, the Potency entry was “inactive”.
`C[C@]12CC[C@@H]3c4ccc(O)cc4CC[C@H]3[C@H]1[C@@H](O)[C@@H](O)[C@H]2O`: the result was inactive.
Still for that read-out and setting: under `Cc1ccccc1C(C(=O)NC1CCCCC1)N(C(=O)CNc1ccc(C#N)cc1)c1cccc(F)c1` (stereo not given) stands “inactive”; under `Nc1ncnc2c1ncn2[C@@H]1O[C@H](CO)[C@@H](O)[C@@H]1O`, “inactive”.
On the same count and under the same terms, the value for `COc1ccc2ccc(=O)oc2c1CC=C(C)C` was “inactive”; that for `CC(C)CN(C[C@H](O)[C@H](Cc1ccccc1)NC(=O)O[C@H]1CCOC1)S(=O)(=O)c1ccc(N)cc1` was “inactive”; that for `CCCCn1c(=O)n(Cc2ccccc2F)c(=O)c2[nH]c(Cc3ccc(NC(C)=O)cc3)nc21` was “inactive”.
As to `COc1ccc(-c2ccc3ncc4c(c3c2)n(-c2ccc(N3CCNCC3)c(C(F)(F)F)c2)c(=O)n4C)cn1`, the Potency is 0.0231 µM (active).
`CC[C@H](NC(=O)[C@H](C)NC)C(=O)N1C[C@@H](O)C[C@H]1Cc1c(-c2[nH]c3cc(F)ccc3c2C[C@H]2C[C@H](O)CN2C(=O)[C@H](CC)NC(=O)[C@H](C)NC)[nH]c2cc(F)ccc12`: the result was inactive.
On to `CNC(=O)c1cc(COc2nnc(Nc3ccc(Cl)cc3)c3ccoc23)ccn1`, for which the “activity change, negative = cytotoxicity” value was 0.314% (inactive).
On to `COc1nccc(-c2c(-c3ccc(F)cc3)ncn2C2CCC(O)CC2)n1` (stereo not given), for which the Potency entry was “inactive”.
`COc1cc2ncnc(Nc3cc(Br)c(O)c(Br)c3)c2cc1OC`: the Potency entry is “inactive”.
On to `O=c1[nH]c(=O)n([C@H]2C[C@@H](O)[C@@H](CO)O2)cc1I`, for which the result was inactive.
On the same count and under the same terms, under `CC(=O)NCCC(=O)N[C@@H](CCC(N)=O)C(=O)N[C@@H](CO)C(=O)N[C@@H](CCC(N)=O)C(=O)N[C@@H](CCC(N)=O)C(=O)N[C@H](C(=O)N[C@@H](Cc1ccccc1)C(=O)N[C@]1(C)CCCCCCC=CCCC[C@@](C)(C(=O)N[C@@H](CCC(N)=O)C(=O)N[C@@H](CC(N)=O)C(N)=O)NC(=O)[C@H](CC(C)C)NC(=O)[C@H](CC(C)C)NC(=O)[C@@H](CCCNC(=N)N)NC(=O)[C@H](Cc2c[nH]c3ccccc23)NC(=O)[C@H](CC(C)C)NC(=O)[C@H](CC(N)=O)NC1=O)[C@H](C)O` stands “inactive”.
In the case of `CC(C)Oc1cc(Nc2nc(N[C@@H](C)c3ccc(F)cn3)ncc2Cl)[nH]n1`, the Potency is 10.3 µM (active).
`COc1nc(C)cnc1NS(=O)(=O)c1cccnc1-c1ccc(-c2nnco2)cc1`: the result was inactive.
On the same count and under the same terms, the value for `CCCCC[C@H](O)C=C[C@H]1[C@H](O)CC(=O)[C@H]1CC=CCCCC(=O)O` was “inactive”; that for `O=c1cc(-c2ccc(O)c(O)c2)oc2cc(O)cc(O)c12` was “inactive”.
Still for that read-out and setting: under `CO[C@H]1O[C@@H]2O[C@@]3(C)CC[C@@H]4[C@@H](C)CC[C@@H]([C@H]1C)[C@@]24OO3` stands “inactive”; under `Cc1ccc(S(=O)(=O)OCC(=O)Nc2ccc(C(=O)O)c(O)c2)cc1`, “inactive”.
The same measure, in the same setting: the value for `OC[C@H]1O[C@@H](Oc2ccc(O)cc2)[C@H](O)[C@@H](O)[C@H]1O` was “inactive”; that for `CCCCC(C)(C)[C@H](O)C=C[C@H]1[C@H](O)CC(=O)[C@H]1CC=CCCCC(=O)O` was “inactive”.
